{
  "source": "PubChem BioAssay AID1851",
  "about": "(National Center for Advancing Translational Sciences (NCATS), 2009)",
  "note": "The whole screen tested about 16,000 compounds, of which about 5,700 (36%) were called active. About 24% were inconclusive and are not listed. The call rests on the fitted dose curve; in most records, active means well fitted curve in the direction sought with a large enough effect; inconclusive means small, poorly fitted or top-dose-only effect, or effect the other way; inactive means no such curve, though single readings can be large or run the other way. Some of the results follow. On the % scale 0 is the no-effect control and ±100 the full control effect.",
  "data": [
    {"biological_target": "Cytochrome P450 1A2 (Homo sapiens) (UniProt P05177)", "sequence (P05177 whole entry, looked up)": "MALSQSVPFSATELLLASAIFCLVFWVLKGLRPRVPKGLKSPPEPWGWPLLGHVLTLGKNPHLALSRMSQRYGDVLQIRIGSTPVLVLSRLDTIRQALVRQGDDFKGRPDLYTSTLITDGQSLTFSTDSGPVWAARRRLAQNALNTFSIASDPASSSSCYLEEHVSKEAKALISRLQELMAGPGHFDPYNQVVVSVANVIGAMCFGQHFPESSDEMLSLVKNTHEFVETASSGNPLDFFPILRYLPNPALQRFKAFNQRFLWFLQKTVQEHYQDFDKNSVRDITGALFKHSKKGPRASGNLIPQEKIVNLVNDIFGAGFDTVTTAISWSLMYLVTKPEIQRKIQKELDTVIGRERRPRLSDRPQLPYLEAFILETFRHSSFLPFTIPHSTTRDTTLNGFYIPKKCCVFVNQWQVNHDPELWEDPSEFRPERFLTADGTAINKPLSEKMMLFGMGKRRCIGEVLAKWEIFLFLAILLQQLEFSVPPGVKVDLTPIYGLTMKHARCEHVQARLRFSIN", "assay": "Cytochrome panel assay with activity outcomes", "conditions": "recombinant CYP, pro-luciferin dealkylation, luminescence, p450-cyp1a2; series mostly up to 57.1 µM; activity, negative = inhibition: at the top concentration", "values": [
      {"compound": "CO[C@H]1[C@H](O[C@H]2O[C@@H](C)[C@@H](O[C@@H]3C[C@](C)(O)[C@H](OC(=O)CC(C)C)[C@H](C)O3)[C@@H](N(C)C)[C@@H]2O)[C@@H](CC=O)C[C@@H](C)[C@@H](O)/C=C\\C=C/C[C@@H](C)OC(=O)C[C@H]1OC(C)=O", "activity, negative = inhibition": "2.24% [at 25.6 µM] (inactive)"},
      {"compound": "C#CC[N+](CC)(CC)CC#Cc1cccc(Cl)c1", "activity, negative = inhibition": "-7.67% (inactive)"},
      {"compound": "CCN1CCc2c(sc(NC(=O)c3ccc(S(=O)(=O)N4CCOCC4)cc3)c2C(=O)OC)C1", "activity, negative = inhibition": "-24.7% (inactive)"},
      {"compound": "Cc1cc(=O)oc(C)c1C(=O)NCCCN1CCN(c2ccc(F)cc2)CC1", "activity, negative = inhibition": "4.74% (inactive)"},
      {"compound": "CCN(CC)S(=O)(=O)c1ccc(OC)c(NC(=O)c2cc([N+](=O)[O-])ccc2Cl)c1", "activity, negative = inhibition": "-1.84% (inactive)"},
      {"compound": "O=C(CSCc1ccc(Cl)cc1)Nc1ccc2c(c1)OCCO2", "AC50": "17.8 µM (active)"},
      {"compound": "Cn1c(=O)c2[nH]c([C@@H]3CC(=O)C[C@H](c4nc5c([nH]4)c(=O)n(C)c(=O)n5C)N3)nc2n(C)c1=O", "activity, negative = inhibition": "-18.2% [at 2.29 µM] (inactive)"},
      {"compound": "Cc1noc(C)c1-c1cc(NCc2cccnc2)ncn1", "AC50": "1 µM (active)"},
      {"compound": "Cc1ccc(C(=O)N/N=C/c2cc(C)n(-c3ccc(Br)cc3)c2C)cc1[N+](=O)[O-]", "activity, negative = inhibition": "-30% (inactive)"},
      {"compound": "COc1ccc(COC(=O)N/N=C2/C[C@@H](O)[C@@H](O)[C@@H]3[C@@H]4C(=O)N([C@@H](C)c5ccccc5)C(=O)[C@H]4CC[C@H]23)cc1", "activity, negative = inhibition": "-2.7% [at 11.4 µM] (inactive)"},
      {"compound": "CC1(C)N=C(N)N=C(N)N1c1cccc(CSc2ccccc2)c1", "activity, negative = inhibition": "-17.2% [at 2.29 µM] (inactive)"},
      {"compound": "COc1cc(C(=O)NCc2cccc3ccccc23)cc(Cl)c1OC", "AC50": "10 µM (active)"},
      {"compound": "COc1ccc2[nH]c(=O)c(NC(N)=S)nc2c1", "AC50": "3.55 µM (active)"},
      {"compound": "c1ccc(-n2ncc3c(NCCCN4CCOCC4)ncnc32)cc1", "activity, negative = inhibition": "-22.5% (inactive)"},
      {"compound": "O=C(CN1CCN(c2ccc(Cl)cc2)CC1)Nc1cccc(F)c1", "AC50": "12.6 µM (active)"},
      {"compound": "CC(=O)N1CCC2(CC1)CCN(C(c1ccccc1)c1ccccc1)CC2", "activity, negative = inhibition": "-3.22% (inactive)"},
      {"compound": "CN(C)Cc1cc(O)c(O)c(CN(C)C)c1", "activity, negative = inhibition": "-8.6% [at 11.4 µM] (inactive)"},
      {"compound": "CS(=O)(=O)Nc1ccc(S(=O)(=O)N2CCOCC2)cc1", "activity, negative = inhibition": "20% (inactive)"},
      {"compound": "COc1ccc(C2CC(=O)CC(=O)C2n2cncn2)cc1", "note": "(stereo not drawn)", "activity, negative = inhibition": "-6.41% (inactive)"},
      {"compound": "Cc1cc(=O)[nH]c(-n2[nH]c(C)cc2=O)n1", "activity, negative = inhibition": "-3.59% (inactive)"},
      {"compound": "COc1ccc(OC)c2[nH]c(=O)c(CCNC(=O)c3ccc(S(=O)(=O)N(C)C)cc3)cc12", "activity, negative = inhibition": "-13.1% (inactive)"},
      {"compound": "COC(=O)[C@@H]1C[C@H]1[C@@H](NC(=O)c1cnccn1)c1ccccc1", "AC50": "12.6 µM (active)"},
      {"compound": "COc1ccc([C@H](O)c2ccccn2)cc1", "activity, negative = inhibition": "-16% [at 11.4 µM] (inactive)"},
      {"compound": "COCCn1c(=O)c(C)nc2cnc(Oc3ccc(OC)cc3)nc21", "AC50": "15.8 µM (active)"},
      {"compound": "FC(F)(F)c1ccccc1-c1cncnc1NCCc1cnc[nH]1", "AC50": "6.31 µM (active)"},
      {"compound": "CO[C@]1(NC(=O)[C@H](C(=O)O)c2ccc(O)cc2)C(=O)N2C(C(=O)O)=C(CSc3nnnn3C)CO[C@H]21", "activity, negative = inhibition": "-1.45% [at 25.6 µM] (inactive)"},
      {"compound": "CC[C@]1(O)C[C@@H]2CN(CCc3c([nH]c4ccccc34)[C@](C(=O)OC)(c3cc4c(cc3OC)N(C=O)[C@H]3[C@@](O)(C(=O)OC)[C@H](C(=O)OC)[C@@]5(CC)C=CCN6CC[C@]43[C@H]65)C2)C1", "activity, negative = inhibition": "-4.94% (inactive)"},
      {"compound": "CN(C)S(=O)(=O)c1cccc(NC(=O)COC(=O)c2ccc(Br)o2)c1", "AC50": "14.1 µM (active)"},
      {"compound": "CCc1ccc(C(=O)COC(=O)c2cccc(N3C(=O)c4c(C)nc5ccccc5c4C3=O)c2)cc1", "activity, negative = inhibition": "-14.4% (inactive)"},
      {"compound": "CN(C)c1ncc2nc(-c3ccccc3)c(=O)n(C)c2n1", "AC50": "1 µM (active)"},
      {"compound": "O=c1nc(N2CCOCC2)ccn1-c1nc(-c2ccccc2)oc1-c1ccccc1", "activity, negative = inhibition": "-15.5% (inactive)"},
      {"compound": "CCc1cc2c(Sc3nc4ccccc4s3)ncnc2s1", "AC50": "1.58 µM (active)"},
      {"compound": "CN(C)c1nc(-c2ccccc2C(F)(F)F)nc2ccccc12", "AC50": "0.251 µM (active)"},
      {"compound": "O=C(Nc1ccc(Cl)cc1)OCCn1nnnc1C(c1ccccc1Cl)N1CCOCC1", "note": "(stereo not drawn)", "AC50": "15.8 µM (active)"},
      {"compound": "COC(=O)c1sccc1NC(=O)CSc1cc(Cl)ccc1Cl", "AC50": "2.51 µM (active)"},
      {"compound": "O=S(=O)(c1ccccc1)N1CCC2(CCN(Cc3ccncc3)CC2)CC1", "activity, negative = inhibition": "-9.3% (inactive)"},
      {"compound": "CCN1C(=O)C(O)(CC(=O)/C=C/C=C/c2ccccc2)c2ccccc21", "note": "(stereo not drawn)", "AC50": "10 µM (active)"},
      {"compound": "COC(=O)[C@@]1(Cc2ccc(F)cc2)[C@H]2c3cc(C(=O)N4CCCC4)n(CCc4c[nH]c5ccccc45)c3C[C@H]2CN1C(=O)c1ccccc1", "activity, negative = inhibition": "-7.35% (inactive)"},
      {"compound": "O=S(=O)(c1ccccc1)c1cnn2c(C(F)(F)F)cc(-c3ccc(F)cc3)nc12", "AC50": "0.794 µM (active)"},
      {"compound": "c1ccc(C(c2ccccc2)N2CC[C@@]3(CCCNC3)C2)cc1", "AC50": "inactive"},
      {"compound": "CN(C)c1nc(N)c(C(=O)N=C(N)N)nc1Cl", "AC50": "1 µM (active)"},
      {"compound": "O=C1OC(OC2CCCCC2)(c2ccccc2)c2ccccc21", "note": "(stereo not drawn)", "activity, negative = inhibition": "-10.7% (inactive)"},
      {"compound": "CN1CCc2c(c3ccccc3n2Cc2ccccc2)C1", "AC50": "5.01 µM (active)"},
      {"compound": "COc1ccc(C(=O)N2CC3(CC(c4ccc(Cl)cc4)=NO3)C[C@H]2C(=O)NCC(N)=O)cc1", "note": "(stereo partly drawn)", "activity, negative = inhibition": "-12.9% (inactive)"},
      {"compound": "O=C1Cc2c([nH]c3ccc(Br)cc23)-c2ccccc2N1", "AC50": "0.158 µM (active)"},
      {"compound": "CC(C)(C)c1ccc(C(=O)N2CCC(C(=O)NCCC3=CCCCC3)CC2)cc1", "activity, negative = inhibition": "-2.75% (inactive)"},
      {"compound": "OCCN1CCOCCOCCN(CCO)CCN(CCO)CC1", "activity, negative = inhibition": "-6.35% (inactive)"},
      {"compound": "COCOc1ccc(Br)cc1C(=O)[C@H]1O[C@H]1c1cccc(OC)c1", "activity, negative = inhibition": "-9.07% [at 11.4 µM] (inactive)"}
    ]}
  ]
}
